This passage reports growth results from PubChem BioAssay (NCI).

Assay in all cases: NCI-60 one-dose screen, 48 h (100 = growth as untreated, 0 = no growth, -100 = all killed)
Settings in all cases: 10 µM unless noted

The test system of assay [1] is T-47D breast.
For assay [2], the system named is MDA-MB-435 melanoma.
Assay [3] concerns SW-620 colon.
For assay [4], the system named is MCF7 breast.
The test system of assay [5] is HCT-116 colon.
In assay [6] the test system is HCC-2998 colon.
Assay [7] has as its system KM12 colon.
Assay [8] concerns BT-549 breast.

This is part of a sample that, as a whole, favours compounds with a hit. Of some 83,000 tested, about 20% had one in any assay.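 How to read the values: 0–100, growth inhibition (40 = 60% inhibited); 0, no net growth; -100 to 0, cell death (-40 = 40% of starting cells died; -100 = all dead).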 Values without a mark were called inactive. Activity calls are given as the source filed them. Rule for the calls: active = growth percent below 10; inactive = the rest.

`CC(=O)O[C@H]1[C@@H]2OC(=O)C(CSc3ccccc3)[C@@H]2C[C@H]2O[C@]2(C)CC/C=C(\C)CCC[C@@H]1C` (some centres undefined): the growth in assay [1] was 38.3%; in assay [2] it was 25.8%; in assay [3] it was -20.7% (active); in assay [4], 10.6%; in assay [5] it was -36.7% (active); in assay [6], 80.7%. Further, the growth in assay [7] was 51.5%.

`Cn1ncc2c(=O)nc3c(-c4ccccc4)n[nH]n3c21`: the growth in assay [1] was 95.6%; in assay [2] it was 101%; in assay [3], 107%; in assay [4], 92.8%; in assay [5], 97.6%; in assay [6], 99.2%. Also, the growth in assay [7] is 113%.

For `CC[C@@H](C(=O)[C@@H](C)[C@@H](O)[C@H](C)[C@@H]1O[C@@H]([C@@H](CC)C(=O)O)CC[C@@H]1C)[C@H]1OC2(C=C[C@@H](O)[C@]3(CC[C@@](C)([C@H]4CC[C@](O)(CC)[C@H](C)O4)O3)O2)[C@H](C)C[C@@H]1C` (some centres undefined), the growth in assay [1] is 27.2%; in assay [8], -12.3% (active); in assay [3], 16.2%; in assay [5] it was 12%; in assay [6] it was 10.7%; in assay [7] it was 12.2%.

Take `COc1ccc(C2CC(c3ccc4ccccc4c3)=NN2/C=C2\SC(=S)N(NC(=O)Cc3ccccc3Nc3c(Cl)cccc3Cl)C2=O)cc1` (centres undefined): the growth was 19.2% in assay [1]; 30% in assay [8]; 22.6% in assay [3]; 22.5% in assay [4]; 18.6% in assay [5]; 31.2% in assay [6]. Moreover, the growth in assay [7] was 16%.

Take `Nc1ccn(-c2ccc(Br)cc2)c(=O)n1`: the growth in assay [1] is 202%; in assay [8], 105%; in assay [3], 98.8%; in assay [4], 108%; in assay [5] it was 102%; in assay [6] it was 29.7%. In addition, the growth in assay [7] is 121%.

Take `CC(=O)Oc1ccc(Cl)cc1CN(C(C)=O)C1CCCCC1`: the growth was 104% in assay [1]; 107% in assay [8]; 105% in assay [3]; 97.6% in assay [4]; 102% in assay [5]; 99.4% in assay [6]. The growth in assay [7] is 112%.

On to `C=C1c2nc3ccccc3n2C=C(c2ccc(OC)cc2)N1Cc1ccccc1`, for which the growth in assay [1] was 59.9%; in assay [2], 95.1%; in assay [3] it was 88.7%; in assay [4], 86.3%; in assay [5], 73.7%; in assay [6], 82.1%. The growth in assay [7] is 98.5%.

With `NC(=O)c1cc(I)ccc1NC(=O)/C=C/c1ccccc1Cl`, the growth in assay [1] is 26.6%; in assay [8], 70.1%; in assay [3], 26.9%; in assay [4], 7.38% (active); in assay [5], 14.5%; in assay [6], 23.4%. Besides, the growth in assay [7] was 10.6%.

As for `Cc1cc(N2CCSCC2)nc(NC2CCCC(Nc3ccnc4cc(Cl)ccc34)C2)n1` (centres undefined), the growth in assay [1] is -37.2% (active); in assay [8], -60.2% (active); in assay [3], -60.8% (active); in assay [4] it was -36.3% (active); in assay [5], -65.6% (active); in assay [6] it was -58.3% (active). For the same compound, in assay [7], the growth was 8.04% (active).

Take `CC(C)CC1C(=O)N2CCC[C@H]2C2(O)O[C@](NC(=O)C3C=C4c5cccc6[nH]c(Br)c(c56)C[C@H]4N(C)C3)(C(C)C)C(=O)N12` (some centres undefined): the growth in assay [1] was 47.2%; in assay [2], 62.8%; in assay [3], 52.3%; in assay [4], 39.7%; in assay [5] it was 36.1%; in assay [6], 89.1%. Moreover, the growth in assay [7] is 40.3%.

In the case of `CC(=O)c1cc2c(N)c(C(=O)Nc3cccc(F)c3C)sc2nc1C`, the growth in assay [8] is 80.9%; in assay [2], 4.9% (active); in assay [3] it was 85.9%; in assay [4] it was 78.9%; in assay [5], 92.3%; in assay [6], 85%. In assay [7], the growth was 87.1%.

As to `N#Cc1c(-c2ccc(Cl)cc2)nc(N=Nc2c(O)[nH]c3ccc(Cl)cc23)nc1N1CCOCC1`, the growth was 92.1% in assay [8]; 91.8% in assay [3]; 97.9% in assay [4]; 93.2% in assay [5]; 96.3% in assay [6]; 101% in assay [7].

Turning to `COc1ccc(-c2nc(SCC(=O)Nc3ccc(C(=O)/C=C/c4ccc(Cl)cc4)cc3)[nH]c(=O)c2C#N)cc1`, the growth in assay [8] was 84%; in assay [2] it was 41.9%; in assay [3], 102%; in assay [4], 41%; in assay [5], 2.43% (active); in assay [7], 102%.

In the case of `COC(=O)[C@@H]1CCCN1C(=O)[C@@H]1CCCN1C(=O)[C@H](Cc1ccccc1)NC(=S)Nc1cc(C(F)(F)F)cc(C(F)(F)F)c1`, the growth in assay [8] was 81.1%; in assay [2] it was 86.5%; in assay [3], 93%; in assay [4] it was 67.1%; in assay [5], 69%; in assay [6], 93.3%. Moreover, in assay [7], the growth is 45.1%.

As to `COc1cc(-c2nc3ccccc3[nH]2)ccc1OCc1nnc(-c2ccc(CC(C)C)cc2)o1`, the growth was 88.5% in assay [8]; 98% in assay [2]; 103% in assay [3]; 79.6% in assay [4]; 82% in assay [5]; 119% in assay [6]. For the same compound, the growth in assay [7] was 102%.

As for `COc1cc2nc(N3CCCC3)nc(NCC3CCCCC3)c2cc1OC`, the growth in assay [8] was 42.6%; in assay [2], -72.3% (active); in assay [3] it was -41.6% (active); in assay [4], -78.8% (active); in assay [5], -65.2% (active); in assay [6] it was -60.1% (active). The growth in assay [7] was 75.4%.

On to `C=CC(=O)Nc1cccc(-c2nc(SC)nc(Nc3cccc(OC)c3)c2C#N)c1`, for which the growth was 45.4% in assay [8]; 43.4% in assay [2]; 89.1% in assay [3]; 52.2% in assay [4]; 54.4% in assay [5]; 82.3% in assay [6]. The growth in assay [7] is 87.9%.

Consider `Cc1cc(N2CCOCC2)nc(NCc2cc(Nc3ccnc4cc(Cl)ccc34)ccc2F)n1`, for which the growth in assay [8] is -37.7% (active); in assay [2], -79.5% (active); in assay [3], -69.9% (active); in assay [4], -55.9% (active); in assay [5] it was -78.4% (active); in assay [6] it was -69% (active). Moreover, in assay [7], the growth is -61.9% (active).

On to `O=C1c2cccc3cccc(c23)C(=O)N1CCCCN1CCN(CCCCOc2ccc(-c3nc4ccc(N5CCOCC5)cc4[nH]3)cc2)CC1`, for which the growth in assay [8] is 91.7%; in assay [2] it was 88.3%; in assay [3], 95.1%; in assay [4], 74.1%; in assay [5] it was 69.1%; in assay [7], 92.1%.

`O=C1c2c(O)cc(O)cc2-c2c(-c3ccc(O)cc3)oc3cc(O)cc1c23`: the growth in assay [8] is 50.8%; in assay [2] it was 52.9%; in assay [3] it was 45.3%; in assay [4], 33.2%; in assay [5] it was 32.5%; in assay [7] it was 58.3%.

As for `FC(F)(F)c1nc2c(NCc3ccc(-c4ccccc4)cc3)cccc2[nH]1`, the growth was 91.2% in assay [8]; 75.3% in assay [3]; 87% in assay [4]; 74.1% in assay [5]; 107% in assay [6]; 80.5% in assay [7].

Regarding `CCNC(=O)Oc1ccc(/C(=C(\C)c2ccc(Cl)cc2)c2ccc(OCCN3CCCCC3)cc2)cc1`, the growth in assay [8] is 72.8%; in assay [2] it was 43.4%; in assay [3], 9.64% (active); in assay [4] it was 21.7%; in assay [5], 37.4%; in assay [6] it was 75.1%. For the same compound, the growth in assay [7] was 37.3%.

Consider `CC(C)n1c(/C=C/[C@@H](O)C[C@@H](O)CC(=O)O)c(-c2ccc(F)cc2)c2ccccc21`, for which the growth in assay [8] is 60.6%; in assay [2], 55.8%; in assay [3], 72.9%; in assay [5], 22.1%; in assay [6], 77.7%; in assay [7], 87.5%.

Take `O=C(Nc1cccc2[nH]c(C(F)(F)F)nc12)c1ccc(-n2cnnn2)cc1`: the growth in assay [8] was 63%; in assay [2] it was 105%; in assay [3], 104%; in assay [4], 96.2%; in assay [5], 96%; in assay [6], 116%. The growth in assay [7] is 72.7%.

Consider `Cc1nn(-c2ccc(F)cc2)c2ncnc(Nc3ccc(NC(=O)Nc4ccc(Cl)c(C(F)(F)F)c4)cc3)c12`, for which the growth is 57.9% in assay [8]; 40.1% in assay [2]; 19.9% in assay [3]; 12.8% in assay [4]; 32.1% in assay [5]; 22.2% in assay [6]. Also, the growth in assay [7] is 14.7%.

With `N#Cc1cnn(-c2nc3c(Cl)cccc3s2)c1N`, the growth in assay [8] was 90.4%; in assay [2], 87.1%; in assay [3], 94.7%; in assay [4], 68.1%; in assay [5], 61.7%; in assay [6], 91.1%. Besides, the growth in assay [7] is 88.7%.

With `CSc1nc(NCCO)c(C#N)c(-c2cccc([N+](=O)[O-])c2)n1`, the growth in assay [8] is 96.6%; in assay [2], 99.8%; in assay [3], 101%; in assay [4] it was 91.4%; in assay [5], 96.1%; in assay [6] it was 102%. Also, in assay [7], the growth was 98.3%.

Regarding `CC1C(/C=N/Nc2ccccc2)C(C#N)(C#N)C1(C#N)C#N` (centres undefined), the growth in assay [8] was 77.4%; in assay [2], 62.5%; in assay [3], 60.2%; in assay [4], 82.4%; in assay [5], 67.3%; in assay [6] it was 86%. Moreover, the growth in assay [7] was 62.5%.
